Laboratory results published in PubChem BioAssay.
Records with an inconclusive call do not appear. Activity calls are given as the source filed them. Unless noted, cut-off not given; nearly all actives show AC50 up to about 30 µM.

Experiments:
[1] = viability loss in pontine glioma line – cell-based, SU-DIPG-IV, MIPE4.0, CellTiter-Glo, qHTS, dose response (AID 1347063); conditions: CellTiter-Glo ATP luminescence;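 further: compound exposure lasted 48 hours before the viability readout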
[2] = viability loss in pontine glioma line – cell-based, SU-DIPG-XIII, MIPE5.0, CellTiter-Glo, qHTS, dose response (AID 1347064; cut-off not given, nearly all actives have AC50 up to about 23 µM;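 on AC50: cells exposed to compound for 48 hours before the viability read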); conditions: CellTiter-Glo ATP luminescence
[3] = viability loss in pontine glioma line – cell-based, SU-DIPG-XXV, MIPE5.0, CellTiter-Glo, qHTS, dose response (AID 1347065; cut-off not given, nearly all actives have AC50 up to about 26 µM;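 further: cells exposed to compound for 48 hours before ATP readout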); conditions: CellTiter-Glo ATP luminescence
[4] = growth inhibition of DIPG cells – cell-based, MIPE4.0 library, CellTiter-Glo luminescence, qHTS (AID 1347066); conditions: SU-DIPG-VI viability, CellTiter-Glo ATP luminescence;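 further: cells exposed to compound for 48 hours before readout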
[5] = JHH-DIPG-1 glioma cell viability, MIPE5.0 library, CellTiter-Glo luminescence, qHTS (AID 1347067; cut-off not given, nearly all actives have AC50 up to about 26 µM;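 further: cells exposed to compound for 48 hours before readout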); conditions: JHH-DIPG-1 glioma viability, CellTiter-Glo ATP luminescence
[6] = compounds altering HSF1 focus formation in cells – imaging, Selleck Cancer Library (AID 1347162; in the data active means plate-normalised HSF1 focus index below about 0.46); conditions: human cells, HSF1 nuclear foci imaging, at 10 µM; SSMD: measured here: HSF1 foci SSMD mean; cell count: measured here: cell number; plate-normalised HSF1 focus index: stronger effect = lower value
[7] = compounds altering viability of human ES cells (AID 493140; call rule not given here;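 further: cells exposed to compounds for four days before counting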); conditions: human embryonic stem cell survival screen; stronger effect = higher value
[8] = target: Mitogen-activated protein kinase 7 (Homo sapiens) (UniProt Q13164); assay: Gal4-ERK5 driven luciferase induction – cell-based, HTS, primary screen (AID 1508626;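 active means luciferase signal above three times the same-plate solvent-only control wells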;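 further: luciferase driven by Gal4-ERK5 fusion binding five Gal4 sites before minimal TATA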); conditions: HeLa Gal4-ERK5 transactivation, 18 h, at 5 µM, stronger effect = higher value
Mitogen-activated protein kinase 7 (Homo sapiens), sequence (Q13164 whole entry, looked up, the tested form may be a part): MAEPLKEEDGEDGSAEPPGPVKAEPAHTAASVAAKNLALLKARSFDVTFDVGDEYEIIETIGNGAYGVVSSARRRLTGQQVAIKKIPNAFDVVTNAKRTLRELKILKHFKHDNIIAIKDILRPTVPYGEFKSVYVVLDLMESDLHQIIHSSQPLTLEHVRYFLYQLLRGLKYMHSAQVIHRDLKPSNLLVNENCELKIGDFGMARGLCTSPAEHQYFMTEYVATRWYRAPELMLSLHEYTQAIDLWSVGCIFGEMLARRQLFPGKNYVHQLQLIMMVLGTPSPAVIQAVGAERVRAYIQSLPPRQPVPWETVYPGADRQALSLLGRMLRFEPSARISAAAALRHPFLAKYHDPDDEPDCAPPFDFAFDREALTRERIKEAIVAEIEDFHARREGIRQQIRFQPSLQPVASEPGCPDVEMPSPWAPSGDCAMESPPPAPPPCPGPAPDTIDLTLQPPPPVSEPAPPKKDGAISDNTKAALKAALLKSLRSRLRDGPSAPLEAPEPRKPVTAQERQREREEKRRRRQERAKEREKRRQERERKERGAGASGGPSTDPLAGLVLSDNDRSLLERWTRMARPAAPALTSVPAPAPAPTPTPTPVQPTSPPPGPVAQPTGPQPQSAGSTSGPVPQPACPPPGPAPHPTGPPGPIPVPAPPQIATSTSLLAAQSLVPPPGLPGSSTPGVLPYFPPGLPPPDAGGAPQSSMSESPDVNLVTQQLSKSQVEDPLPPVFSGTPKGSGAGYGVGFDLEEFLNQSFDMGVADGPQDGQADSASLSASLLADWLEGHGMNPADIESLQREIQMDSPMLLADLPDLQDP

[9] = test system: Hepatitis C virus NS3 helicase; assay: blockers of NS3h binding to ssDNA – biochemical, fluorescence polarization, LOPAC1280 library, primary screen (AID 687035; in the data active means inhibition above about 37%); conditions: Purified HCV NS3 helicase, Cy5-dT15 ssDNA binding fluorescence polarization; stronger effect = higher value; concentration not given here
[10] = compounds altering Cy5-DNA-NS3h complex signal – biochemical, LOPAC1280, artefact control for HCV NS3 helicase inhibitor project (AID 687037; call rule not given here); conditions: Cy5-DNA-NS3h complex fluorescence interference counterscreen
[11] = blockers of cellular phospholipid synthesis – cell-based, LOPAC library, screen 4, primary screen (AID 1347384; call rule not given here); conditions: animal cells, phospholipid biosynthesis inhibition screen; at 10 µM
[12] = compounds altering circadian rhythm period length – cell-based, LOPAC library, luminescence reporter (AID 2774; call rule not given here;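 further: values are relative to mean of DMSO wells on each plate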); conditions: circadian reporter cells, at 7 µM, actives lie on both sides

O=C(NOCC1CC1)c1ccc(F)c(F)c1Nc1ccc(I)cc1Cl
active: AC50 [1] 20.9 µM | AC50 [2] 3.32 µM | AC50 [3] 2.35 µM | AC50 [4] 10.5 µM | AC50 [5] 1.86 µM

Clc1ccc(Nc2nnc(Cc3ccncc3)c3ccccc23)cc1
7070: cell count [6]
active: AC50 [3] 20.9 µM | AC50 [5] 18.6 µM
2.9: SSMD [6]
inactive: outcome [2] | outcome [4] | plate-normalised HSF1 focus index [6] 1.15

CC(=O)[C@H]1CC[C@H]2[C@@H]3CC=C4C[C@@H](O)CC[C@]4(C)[C@H]3CC[C@]12C
inactive: survival [7] 9.33 | outcome [1] | outcome [2] | outcome [4] | outcome [5] | luciferase signal [8] 44 AU

CS(=O)(=O)CCNCc1ccc(-c2ccc3ncnc(Nc4ccc(OCc5cccc(F)c5)c(Cl)c4)c3c2)o1
active: AC50 [1] 11.8 µM | AC50 [2] 18.6 µM | AC50 [3] 13.2 µM | AC50 [4] 16.6 µM | AC50 [5] 20.9 µM

O=c1[nH]c(=O)n([C@H]2C[C@H](O)[C@@H](CO)O2)cc1I
inactive: outcome [1] | outcome [4]

CNC(=O)c1cc(Oc2ccc(NC(=O)Nc3ccc(Cl)c(C(F)(F)F)c3)cc2)ccn1
active: AC50 [1] 20.9 µM | AC50 [3] 10.5 µM | AC50 [4] 20.9 µM | AC50 [5] 4.17 µM
inactive: plate-normalised HSF1 focus index [6] 1.05
0.678: SSMD [6]
6960: cell count [6]

COC(=O)C1=C(C)NC(C)=C(C(=O)OCCCN2CCC(c3ccccc3)(c3ccccc3)CC2)C1c1cccc([N+](=O)[O-])c1 (configuration not stated)
active: AC50 [2] 13.2 µM | AC50 [3] 8.33 µM
inactive: outcome [1] | outcome [4]

CCN[C@H]1C[C@H](C)S(=O)(=O)c2sc(S(N)(=O)=O)cc21
inactive: survival [7] 14.7 | outcome [1] | outcome [2] | outcome [3] | outcome [4] | outcome [5] | plate-normalised HSF1 focus index [6] 1.14
2.68: SSMD [6]
6990: cell count [6]

CC1(COc2ccc(CC3SC(=O)NC3=O)cc2)CCCCC1 (configuration not stated)
inactive: survival [7] 117

Nc1ccn(C[C@@H](CO)OCP(=O)(O)O)c(=O)n1
inactive: outcome [1] | outcome [2] | outcome [3] | outcome [4] | outcome [5]

CSCC[C@H](NC(=O)[C@H](Cc1c[nH]c2ccccc12)NC(=O)CCNC(=O)OC(C)(C)C)C(=O)N[C@@H](CC(=O)O)C(=O)N[C@@H](Cc1ccccc1)C(N)=O
inactive: outcome [1] | outcome [2] | outcome [3] | outcome [4] | outcome [5]

Cc1[nH]c(=O)c(C#N)cc1-c1ccc2nccn2c1
inactive: inhibition [9] -1% | fluorescence ratio (interference) [10] 1 | outcome [1] | outcome [3] | outcome [4] | outcome [5] | outcome [11]

CCCCCCCCCCCCCCCC(=O)NCCO
inactive: period change [12] 0.19 h | survival [7] 109 | inhibition [9] -7% | fluorescence ratio (interference) [10] 1
